# High-throughput results deposited in PubChem by National Center for Advancing Translational Sciences (NCATS).
# L3MBTL1 block: qHTS Assay for the Inhibitors of L3MBTL1. Lethal(3)malignant brain tumor-like protein 1 (Homo sapiens), Q9Y468. AlphaScreen L3MBTL1–H3K9me1 peptide binding. Potency, µM (titrated, usually from 57.1 µM), inactives show top-dose activity, negative = inhibition, usual class: inhibitors. actives 0.66% (n = 230,000). AID 485360, 2010; also: % is scaled to controls: 0 for no effect and ±100 for the full control effect; nearly all actives have a fitted effect of over 60% in size
# Target sequence (Q9Y468 whole entry, looked up): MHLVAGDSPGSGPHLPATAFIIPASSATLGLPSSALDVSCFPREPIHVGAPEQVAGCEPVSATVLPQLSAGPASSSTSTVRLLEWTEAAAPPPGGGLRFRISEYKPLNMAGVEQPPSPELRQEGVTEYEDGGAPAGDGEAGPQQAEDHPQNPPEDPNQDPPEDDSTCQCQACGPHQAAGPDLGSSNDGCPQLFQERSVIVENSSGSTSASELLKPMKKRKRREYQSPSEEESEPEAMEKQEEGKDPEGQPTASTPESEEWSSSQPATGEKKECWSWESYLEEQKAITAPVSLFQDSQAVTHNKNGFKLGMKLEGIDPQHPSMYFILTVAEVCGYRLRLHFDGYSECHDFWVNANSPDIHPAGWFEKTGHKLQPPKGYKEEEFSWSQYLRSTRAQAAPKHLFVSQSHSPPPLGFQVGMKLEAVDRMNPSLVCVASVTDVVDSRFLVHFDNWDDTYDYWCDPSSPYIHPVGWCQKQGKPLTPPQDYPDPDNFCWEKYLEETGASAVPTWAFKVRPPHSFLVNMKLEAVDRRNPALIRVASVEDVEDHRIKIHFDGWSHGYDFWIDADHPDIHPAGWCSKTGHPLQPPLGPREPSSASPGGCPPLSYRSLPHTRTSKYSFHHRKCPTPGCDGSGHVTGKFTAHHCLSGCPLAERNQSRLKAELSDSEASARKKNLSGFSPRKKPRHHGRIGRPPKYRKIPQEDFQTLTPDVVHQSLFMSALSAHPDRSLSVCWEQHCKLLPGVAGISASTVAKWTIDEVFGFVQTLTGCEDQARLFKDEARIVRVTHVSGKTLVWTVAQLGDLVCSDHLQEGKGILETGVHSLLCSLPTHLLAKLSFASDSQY
#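 Displacement of a biotinylated histone H3(1-15) peptide monomethylated at Lys9 (75 nM) from L3MBTL1 (50 nM) was measured by AlphaScreen after a 30 min room-temperature compound incubation; cefsulodin titration served as intraplate control.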
# BAZ2B inh: qHTS Assay for Inhibitors of BAZ2B; Potency, µM (series often up to 114 µM), for inactives: at the highest dose activity change, negative = inhibition, usual class: inhibitors; AlphaScreen BAZ2B-H3K14Ac peptide displacement; Bromodomain adjacent to zinc finger domain protein 2B (Homo sapiens), Q9UIF8; actives 4.4% (n = 360,000); also: % is scaled to controls: 0 for no effect and ±100 for the full control effect; nearly all actives have a fitted effect of over 60% in size
#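 Inhibition is scored as reduced AlphaScreen emission. The BAZ2B/b-H3(5-23)K14Ac complex (50 nM each) in PBS pH 7.4, 0.01% Tween-20 meets compound (up to 110 uM) for 30 min at RT before bead addition.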
# G9a inh: qHTS Assay for Inhibitors of Histone Lysine Methyltransferase G9a; AID 504332, 2011; Potency, µM (top dose mostly 102 µM), without a hit: at the highest dose activity, negative = inhibition, usual class: inhibitors; actives 8.8% (n = 350,000); G9a H3K9 monomethylation, AlphaScreen, 2 h; also: % is scaled to controls: 0 for no effect and ±100 for the full control effect; nearly all actives have a fitted effect of over 75% in size
#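 AlphaScreen read-out: biotin-H3K9 peptide (500 nM) methylation by 20 nM enzyme with 20 uM SAM, 2 h at room temperature after 15 min compound preincubation; anti-monomethyl H3K9 antibody plus donor/acceptor beads, 10 min dark.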
# JMJD2A Tudor inh: qHTS Assay for Inhibitors of JMJD2A-Tudor Domain; AlphaScreen JMJD2A-Tudor / H3K4me3 peptide binding; Potency, µM (doses to about 114 µM), inactives show at the highest dose activity change, negative = inhibition, actives largely listed as inhibitors; actives 4.4% (n = 390,000); AID 504339, 2011; also: % is scaled to controls: 0 for no effect and ±100 for the full control effect; nearly all actives have a fitted effect of over 50% in size
# HP1b chromo inh: HTS for Inhibitors of HP1-beta Chromodomain Interactions with Methylated Histone Tails. Chromobox protein homolog 1 (Homo sapiens), P83916. AlphaScreen HP1-beta / biotin-H3K9me3 peptide binding. actives 0.56% (n = 390,000). Potency, µM (highest dose often 114 µM), inactives show top-dose activity change, negative = inhibition, usual class: inhibitors; also: nearly all actives have a fitted effect of over 70% in size
#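 AlphaScreen: HP1-beta (50 nM) preformed 30 min with biotin-H3(1-18)K9me3 peptide (50 nM) in PBS pH 7.4, 0.01% Tween-20. Compound added for 30 min at RT, then streptavidin donor/nickel chelate acceptor beads (10 ug/mL) for 30 min.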
# GLS inhibitor: qHTS for Inhibitors of Glutaminase (GLS). Potency, µM (doses to about 45.5 µM), inactives show at the highest dose activity change, negative = inhibition, usual class: inhibitors. Glutaminase kidney isoform, mitochondrial (Homo sapiens), O94925. GLS enzymatic activity, qHTS titration. actives 0.21% (n = 410,000); also: % is scaled to controls: 0 for no effect and ±100 for the full control effect
#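 Read-out is an Amplex red fluorescence increase coupled through glutamate oxidase and HRP, measured before and after 30 min room-temperature incubation. hKGA is in 45 mM KH2PO4 (pH 8.2) with 0.02% Tween-20; glutamine added as 1mM solution.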
# * = called active by the depositor; ? = inconclusive; . = no result shown; [ ] = another dose, or the depositor's remark. Shown are actives, neighbours in structure and some others; about 10% of the full set was active somewhere. Calls follow the shape of the dose curve; as a rule, active = well fitted curve in the direction sought with a large enough effect; inconclusive = small, poorly fitted or top-dose-only effect, or another doubt; inactive = no such curve, though single readings can be large; an effect the other way counts as inactive or inconclusive. Potency is read from the fitted curve at half-maximal effect.
SMILES,L3MBTL1 block,BAZ2B inh,G9a inh,JMJD2A Tudor inh,HP1b chromo inh,GLS inhibitor
CCCC1=Nc2cc(C(=O)N3CCN(c4ccccn4)CC3)ccc2Sc2ccc(C)cc21,.,?,16µM*,?,0%,-7%
CN(Cc1ccco1)C(=O)c1ccc2c(c1)N(Cc1ccccc1F)C(=O)c1ccccc1S2,.,-19%,-31%[59 µM],?,11%,-6%
CC(C)(C)NC(=O)CN(Cc1ccc2c(c1)OCO2)C(=O)CNS(=O)(=O)c1ccccc1,.,0%,17%,79µM*,6%,-5%
CC1CCCN(C(=O)Cn2ncc3c([nH]c4ccccc43)c2=O)C1 (stereo not given),.,3%,-4%[59 µM],-12%,22%,0%
O=C(Cn1cnc([N+](=O)[O-])c1)Nc1ccc(Cl)cc1Cl,.,.,.,.,.,-1%
COc1cc(CN2CCN(C(=O)c3ccc(-c4ccccc4)cc3)CC2)cc(OC)c1OC,29%,15%,.,7.9µM*,?,-3%
O=C(O)c1ccc(N/N=C/c2ccc(-c3ccccc3)cc2)cc1,.,.,45µM*,-33%,-13%,10%
CCOC(=O)C1(C)C=C(Nc2cccc(C(=O)O)c2)C(=O)N1c1ccccc1 (stereo not given),.,5%,-2%[59 µM],-3%,66%,8%
O=C(c1cc(-c2cccc(Cl)c2)on1)N1CCCCC1,.,25%,-4%[59 µM],28%,38%,6%
CCOc1ccccc1NC(=O)Cn1c(=O)n(CCCC(=O)NCCOC)c(=O)c2cc(OC)c(OC)cc21,.,5%,5%[59 µM],-11%,16%,-4%
COc1ccc(OC)c2sc(N(CCN(C)C)C(=O)c3cc(Cl)sc3Cl)nc12,.,.,?,?,?,1%
COc1ccccc1/C=C/C(=O)N1CCN(S(=O)(=O)c2cccs2)CC1,-2%,.,.,-7%,30%,3%
Clc1ccc(-c2csc(N/N=C/c3ccco3)n2)cc1,?,35µM*,.,?,-12%,?
Cc1ccc(N2NC(=O)/C(=C/c3ccc(-c4ccc(Cl)c(C(=O)O)c4)o3)C2=O)cc1C,-25%,?,?,-24%,-3%,?
CC1(C)OC(c2ccccc2)=C/C(=C\C=N\NC(=O)c2ccncc2)O1,-29%,71µM*,43%[12.7 µM],-29%,7%,-12%
CN1c2ccccc2C(C)(C)C12C=Nc1c(cc(N3CCOCC3)c3ccccc13)O2 (stereo not given),-2%,?,45µM*,?,-15%,-13%
CCCSc1ncc(Cl)c(C(=O)Nc2sc3c(c2C(=O)NCC)CCCC3)n1,.,-6%,-27%[59 µM],-15%,14%,2%
Cc1cc(C)nc(SCC(=O)N/N=C/c2cc(C)n(-c3ccccc3C)c2C)n1,-13%,45µM*,50µM*,?,?,20%
CCOc1cccc(OCCOCCN(C)Cc2ccccc2)c1,.,2%,-5%[12.7 µM],-4%,21%,0%
Cc1[nH]c(=S)[nH]c(=O)c1Cc1ccccc1,1%,2%,50µM*,-23%,36%,?
C=CCc1ccc(OCCCNC2CCCC2)c(OC)c1,.,.,.,79µM*,?,-3%
CCN(CC)CCCN(C(=O)c1ccc(Br)cc1)c1nc(-c2ccc(OC)cc2)cs1,-3%,50µM*,.,56µM*,?,4%
CCc1cc2c(-c3ccccc3)cc(=O)oc2c2c1OCN(Cc1ccc(F)cc1)C2,.,8%,19%[59 µM],1%,81%,17%
COc1ccc(N2CCN(C(=O)CCc3c(C)nc4c(-c5ccccc5)c(C)nn4c3C)CC2)cc1,.,?,?,-32%,19%,4%
O=C(NCc1ccccn1)C1(C(F)(F)F)CC(CCCO)CCCO1 (stereo not given),.,.,.,-6%,24%,.
SMILES,L3MBTL1 block,BAZ2B inh,G9a inh,JMJD2A Tudor inh,HP1b chromo inh,GLS inhibitor
NC(=O)SCC(=O)Nc1ccccc1C(=O)O,-1%,-15%,50µM*,-1%,34%,14%
COc1cccc(-n2c(SCC(=O)Nc3cc(C)on3)nc3c([nH]c4ccccc43)c2=O)c1,3%,-21%,40µM*,-17%,37%,4%
CCc1ccc(NS(=O)(=O)c2ccc3[nH]cc(C(=O)NCc4ccc(C)cc4)c(=O)c3c2)cc1,.,.,-7%[59 µM],-20%,20%,0%
COc1ccc(-c2ccc(C(C)=O)cc2)cc1C1C2C=CCC(C)C2C(=O)N1Cc1ccccc1 (stereo not given),.,.,.,?,-3%,.
CCOc1ccccc1CNC(=O)c1cc2oc3ccccc3c2n1C,.,-30%,-5%[59 µM],?,-8%,-1%
COc1ccccc1CNC(=O)C(CC(C)C)NC(=O)C1CCC(C)CC1 (stereo not given),.,?,0%,-6%,46%,-1%
CCCc1nnc(SCc2ccc(OC)cc2)n1N,.,4%,-27%[12.7 µM],14µM*,?,?
Cc1ccc(C)c(N2CCN(C(=O)c3cc4ccccn4n3)CC2)c1,-2%,-6%,50µM*,-18%,34%,9%
CCc1ccc2[nH]c(=O)c(CN(CCCN3CCOCC3)C(=O)Nc3cccc(Cl)c3)cc2c1,-3%,?,50µM*,?,15%,1%
COc1cc(CN2CC(=O)N(c3ccc(C)c(C)c3)C2=S)cc(OC)c1OC,3%,-4%,-26%,-23%,8%,8%
COc1ccc(CN2C(=O)Cc3c2nc(N)c2c(N)nc(N4CCOCC4)c(C#N)c32)cc1,.,-27%,-30%[12.7 µM],-6%,14%,4%
COc1ccc(CCNC(=O)c2ccc3c(c2)N(Cc2ccc(F)cc2)C(=O)CS3)cc1OC,.,13%,?,-34%,59%,3%
